# Molecular target: Solute carrier family 2, facilitated glucose transporter member 1 (Homo sapiens) (UniProt P11166)
# Assay: ST_JUDE_LEISH: Cytotoxicity at 2uM final concentration against transgenic Leishmania Mexicana promastigotes LmGLUT1 that are glucose transport deficient and complemented with the human glucose transporter GLUT1. Activity is measured by DNA content using SYBR green in vitro
# Type: functional
# Sequence of Solute carrier family 2, facilitated glucose transporter member 1 (Homo sapiens) (P11166 whole entry): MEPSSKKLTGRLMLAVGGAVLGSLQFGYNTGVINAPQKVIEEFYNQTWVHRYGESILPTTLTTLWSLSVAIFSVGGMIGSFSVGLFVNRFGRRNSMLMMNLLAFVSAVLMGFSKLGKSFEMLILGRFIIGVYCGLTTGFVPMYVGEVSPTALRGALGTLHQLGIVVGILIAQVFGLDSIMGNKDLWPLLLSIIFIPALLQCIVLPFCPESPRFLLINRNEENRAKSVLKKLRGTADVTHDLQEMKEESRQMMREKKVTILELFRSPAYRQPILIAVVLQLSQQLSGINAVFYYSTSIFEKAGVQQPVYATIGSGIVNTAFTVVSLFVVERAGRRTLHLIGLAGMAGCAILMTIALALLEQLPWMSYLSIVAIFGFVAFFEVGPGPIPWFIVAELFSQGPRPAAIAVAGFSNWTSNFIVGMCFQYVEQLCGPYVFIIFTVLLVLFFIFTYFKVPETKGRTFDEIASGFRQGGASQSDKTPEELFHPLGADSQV
row,Compound,inhibition [%]
1,CCCCNC(=O)[C@H](Cc1ccccc1)NC(=O)c1ccc(O)c(-c2ccc(Cl)c(Cl)c2)c1,6.46
2,CN(C(=O)/C=C/c1cc(C(F)(F)F)ccc1F)C1CCN(CCCCCNC(=O)/C=C/c2ccc(Cl)c(Cl)c2)C1 (stereo not given),0.02
3,C=CCc1cc(Br)ccc1OCCCON1C(N)=NC(N)=NC1(C)C,19.1
4,CS(=O)(=O)Nc1ccc2[nH]cc(C3CCN(CC(O)C4CCN(C(=O)/C=C/c5ccc(Cl)c(Cl)c5)CC4)CC3)c2c1 (stereo not given),4.85
5,Cc1ccc(CNC(=O)[C@H](Cc2ccccc2)Nc2ccnc(NCC3CCCCC3)n2)cc1,7.85
6,CC(C)(C)c1cc(C(=O)N2CCN(c3ncccc3C(F)(F)F)CC2)n(Cc2ccccc2)n1,5.66
7,CCCc1cc2c3c(N)nc(N)nc3ccc2n1C(CC)CC,46.3
8,O=C(c1csc(-c2cccnc2)n1)N1CCc2cc3nccc(N4CCN5CCC[C@H]5C4)c3cc21,15
9,O=c1cc(NC[C@H]2CCC[C@@H]2NC2CCCc3c2[nH]c2ccccc32)[nH]c2ccccc12 (stereo not given in full),0.74
10,O=C(/C=C/c1ccc(Cl)c(Cl)c1)NCCCCCN1CCC(NC(=S)Nc2ccc(F)cc2F)CC1,16.5
11,FC(F)(F)c1ccc2[nH]c(-c3ccc(-c4ccc(CNCCN5CCNCC5)cc4)s3)nc2c1,9.4
12,COc1ccc(CN2CCCN(Cc3cccc(NC(=O)c4ccc(-c5ccccc5)cc4)c3)CC2)cc1,-0.75
13,C[C@@H](CC1CCCCC1)NCc1cccc(NS(=O)(=O)c2ccc(O)c(-c3ccno3)c2)c1,10.7
14,CCC[C@@H]([C@@H](CC1CCC(C)CC1)C(=O)N[C@@H](CO)C(=O)Nc1nccs1)N(O)C=O (stereo not given in full),1.25
15,CN1CCN(C(C(=O)NCc2cc(Cl)cc(Cl)c2)c2ccc(Nc3cccc(C(F)(F)F)c3)cc2)CC1 (stereo not given),1
16,Cc1ccc(CON2C(N)=NC(N)=NC2(C)C)c(Cl)c1.Cc1ccc(CON2C(N)=NC(N)=NC2(C)C)cc1Cl,2.94
17,CC(C)(Cc1ccc(Cl)cc1)NCCCCCCNCCc1ccc(O)c(O)c1,-0.5
18,CC1(C)NC(N)=NC(=N)N1OCCCNC(=O)c1ccc(C(=O)NCCCON2C(=N)N=C(N)NC2(C)C)cc1,0.28
19,CCOc1ccc2c(=NN=Cc3cc(OC)c(OC)c(OC)c3)cc(C)[nH]c2c1,2.5
20,CC(C)(C)Nc1nc(Nc2cccc([N+](=O)[O-])c2)nc(-n2ccnc2)n1,1.91

row,Compound,inhibition [%]
1,CC1CCCCN1CCCNc1ncc2c(-c3ccc(NC(=O)Nc4cc(C(F)(F)F)ccc4F)c(F)c3)nn(C)c2n1 (stereo not given),1.38
2,COc1ccc(-n2ccnc2SCC(=O)Nc2cccc(C(F)(F)F)c2)c(OC)c1,0.63
3,CN(C)CCCOc1ccc(CN2CC[C@H](NC(=O)c3ccc(Cl)c(Cl)c3)C2)cc1Br,3.8
4,Cc1occc1C(=O)Nc1nc(-c2ccccn2)nc2ccsc12,78.6
5,CCNC1=NC2=C(CC(C(C)(C)C)CC2)C2(CCC(C(C)(C)C)CC2)S1 (stereo not given),4.57
6,COc1ccc(NC(=O)Nc2cc(C)nc3ccccc23)cc1Cl,9.47
7,O=C(Nc1cccc(CN2CCN(Cc3ccc(O)cc3)CC2)c1)c1ccc(-c2ccccc2)cc1,4.37
8,Cc1csc(-c2ncc(OC[C@@H](N)Cc3ccccc3)cc2-c2ccc3[nH]nc(C)c3c2)c1,2.54
9,CC(Oc1cc(-n2cnc3ccc(NC(=O)CCN4CCCCC4)cc32)sc1C(N)=O)c1ccccc1Cl (stereo not given),16.8
10,COc1ccc(-c2ccc(NC(=O)c3ccc(Cl)cc3)cc2)cc1CN(C)CCN(C)C,9.47
11,COc1ccc2c(=NN=C(C)c3ccccn3)cc(C)[nH]c2c1,5.68
12,O=[N+]([O-])c1cccc(CNC2CCN(Cc3ccc4ccccc4c3)CC2)c1,19
13,CCCN(CC1CC1)c1ncc(-c2ccccc2CNCc2ccccc2O)cn1,11.8
14,CC1CCC(NC(=O)c2nn(-c3ccc(Cl)cc3)c(=O)c3ccccc23)CC1 (stereo not given),1.52
15,O=C(NCCCCN1CCC(c2ccc3c(c2O)CCCC3)CC1)c1ccc(-c2ccc(Cl)cc2)cc1,1.35
16,COc1ccc(-c2cc(C(=O)N[C@@H](CC3CCCCC3)C(=O)NCCN3CCCC3)ccc2O)cc1,0.33
17,O=C(NCCCCCN1CCC(c2c[nH]c3ccccc23)CC1)Nc1ccc(Br)cc1,-0.87
18,O=[N+]([O-])c1cccc(/C=N/Nc2ccnc3ccc(C(F)(F)F)cc23)c1,4.51
19,Cc1c(CNCCN2CCCCC2)c(C(=O)O)c(C)n1Cc1ccc(Cl)cc1,-0.09
20,COc1ccc(CCN(C)CCCN2CCC(NC(=O)c3cccc4c(=O)c5ccccc5sc34)CC2)cc1OC,2.6

# Molecular target: Hexose transporter 1 (Plasmodium falciparum) (UniProt O97467)
# Assay: ST_JUDE_LEISH: Cytotoxicity at 2uM final concentration against transgenic Leishmania Mexicana promastigotes LmPfHT that are glucose transport deficient and complemented with the Plasmodium falciparum hexose transporter. Activity is measured by DNA content using SYBR green in vitro
# Type: functional
row,Compound,inhibition [%]
1,CCCCNC(=O)[C@H](Cc1ccccc1)NC(=O)c1ccc(O)c(-c2ccc(Cl)c(Cl)c2)c1,2.06
2,CN(C(=O)/C=C/c1cc(C(F)(F)F)ccc1F)C1CCN(CCCCCNC(=O)/C=C/c2ccc(Cl)c(Cl)c2)C1 (stereo not given),1.48
3,C=CCc1cc(Br)ccc1OCCCON1C(N)=NC(N)=NC1(C)C,27.3
4,CS(=O)(=O)Nc1ccc2[nH]cc(C3CCN(CC(O)C4CCN(C(=O)/C=C/c5ccc(Cl)c(Cl)c5)CC4)CC3)c2c1 (stereo not given),2.94
5,Cc1ccc(CNC(=O)[C@H](Cc2ccccc2)Nc2ccnc(NCC3CCCCC3)n2)cc1,4.83
6,CC(C)(C)c1cc(C(=O)N2CCN(c3ncccc3C(F)(F)F)CC2)n(Cc2ccccc2)n1,6.48
7,CCCc1cc2c3c(N)nc(N)nc3ccc2n1C(CC)CC,54.9
8,O=C(c1csc(-c2cccnc2)n1)N1CCc2cc3nccc(N4CCN5CCC[C@H]5C4)c3cc21,8.81
9,O=c1cc(NC[C@H]2CCC[C@@H]2NC2CCCc3c2[nH]c2ccccc32)[nH]c2ccccc12 (stereo not given in full),-1.31
10,O=C(/C=C/c1ccc(Cl)c(Cl)c1)NCCCCCN1CCC(NC(=S)Nc2ccc(F)cc2F)CC1,14.9
11,FC(F)(F)c1ccc2[nH]c(-c3ccc(-c4ccc(CNCCN5CCNCC5)cc4)s3)nc2c1,10.4
12,COc1ccc(CN2CCCN(Cc3cccc(NC(=O)c4ccc(-c5ccccc5)cc4)c3)CC2)cc1,-1.14
13,C[C@@H](CC1CCCCC1)NCc1cccc(NS(=O)(=O)c2ccc(O)c(-c3ccno3)c2)c1,8.37
14,CCC[C@@H]([C@@H](CC1CCC(C)CC1)C(=O)N[C@@H](CO)C(=O)Nc1nccs1)N(O)C=O (stereo not given in full),2.18
15,CN1CCN(C(C(=O)NCc2cc(Cl)cc(Cl)c2)c2ccc(Nc3cccc(C(F)(F)F)c3)cc2)CC1 (stereo not given),-2.61
16,Cc1ccc(CON2C(N)=NC(N)=NC2(C)C)c(Cl)c1.Cc1ccc(CON2C(N)=NC(N)=NC2(C)C)cc1Cl,4.84
17,CC(C)(Cc1ccc(Cl)cc1)NCCCCCCNCCc1ccc(O)c(O)c1,-2.96
18,CC1(C)NC(N)=NC(=N)N1OCCCNC(=O)c1ccc(C(=O)NCCCON2C(=N)N=C(N)NC2(C)C)cc1,0.77
19,CCOc1ccc2c(=NN=Cc3cc(OC)c(OC)c(OC)c3)cc(C)[nH]c2c1,1.22
20,CC(C)(C)Nc1nc(Nc2cccc([N+](=O)[O-])c2)nc(-n2ccnc2)n1,1.9

row,Compound,inhibition [%]
1,CC1CCCCN1CCCNc1ncc2c(-c3ccc(NC(=O)Nc4cc(C(F)(F)F)ccc4F)c(F)c3)nn(C)c2n1 (stereo not given),-0.99
2,COc1ccc(-n2ccnc2SCC(=O)Nc2cccc(C(F)(F)F)c2)c(OC)c1,0.74
3,CN(C)CCCOc1ccc(CN2CC[C@H](NC(=O)c3ccc(Cl)c(Cl)c3)C2)cc1Br,0.94
4,Cc1occc1C(=O)Nc1nc(-c2ccccn2)nc2ccsc12,73.2
5,CCNC1=NC2=C(CC(C(C)(C)C)CC2)C2(CCC(C(C)(C)C)CC2)S1 (stereo not given),4.3
6,COc1ccc(NC(=O)Nc2cc(C)nc3ccccc23)cc1Cl,8.02
7,O=C(Nc1cccc(CN2CCN(Cc3ccc(O)cc3)CC2)c1)c1ccc(-c2ccccc2)cc1,2.25
8,Cc1csc(-c2ncc(OC[C@@H](N)Cc3ccccc3)cc2-c2ccc3[nH]nc(C)c3c2)c1,0.85
9,CC(Oc1cc(-n2cnc3ccc(NC(=O)CCN4CCCCC4)cc32)sc1C(N)=O)c1ccccc1Cl (stereo not given),9.84
10,COc1ccc(-c2ccc(NC(=O)c3ccc(Cl)cc3)cc2)cc1CN(C)CCN(C)C,4.95
11,COc1ccc2c(=NN=C(C)c3ccccn3)cc(C)[nH]c2c1,9.51
12,O=[N+]([O-])c1cccc(CNC2CCN(Cc3ccc4ccccc4c3)CC2)c1,12.4
13,CCCN(CC1CC1)c1ncc(-c2ccccc2CNCc2ccccc2O)cn1,8.72
14,CC1CCC(NC(=O)c2nn(-c3ccc(Cl)cc3)c(=O)c3ccccc23)CC1 (stereo not given),1.39
15,O=C(NCCCCN1CCC(c2ccc3c(c2O)CCCC3)CC1)c1ccc(-c2ccc(Cl)cc2)cc1,1.06
16,COc1ccc(-c2cc(C(=O)N[C@@H](CC3CCCCC3)C(=O)NCCN3CCCC3)ccc2O)cc1,1.9
17,O=C(NCCCCCN1CCC(c2c[nH]c3ccccc23)CC1)Nc1ccc(Br)cc1,-1.37
18,O=[N+]([O-])c1cccc(/C=N/Nc2ccnc3ccc(C(F)(F)F)cc23)c1,2.45
19,Cc1c(CNCCN2CCCCC2)c(C(=O)O)c(C)n1Cc1ccc(Cl)cc1,0.33
20,COc1ccc(CCN(C)CCCN2CCC(NC(=O)c3cccc4c(=O)c5ccccc5sc34)CC2)cc1OC,1.86

# From ChEMBL document CHEMBL3433997, “St. Jude Leishmania screening dataset” (2016)
